In the OligoGym collection one finds sensor-assay potency score (higher = more potent) data, which are given here for 22 sequences.
Further: reference of the scale not given here.

The experiment deals with CSE1L. The experiment is described as follows: pooled miR-30 sensor sort-seq; sequence = guide strand. The conditions noted are these: shRNA.
Consider TTATGGATAAACATATTGCTTC, for which the sensor-assay potency score (higher = more potent) was -0.779.
As for TTTTAAATAATGAATGTGCTGT, the figure is 0.306; as for TCATCTTCAACAATTCTCCAGT, -0.0113.
TATTGCTTCAAACATGTAGTGA: the sensor-assay potency score (higher = more potent) is -0.339.
The result for TTAATCAAGAGAGGAATCGAGA reads -0.818; that for TTCATCTTCAACAATTCTCCAG, -0.255.
The sequence TTCTGTGGAAAATCTTCTCTGC showed a sensor-assay potency score (higher = more potent) of 0.43.
The result for TTGACTTAAATTCATGACGGTA reads -0.629.
The result for TATATTGGTCAACTGATTCAGG reads -0.381; that for TTGGGTTCTTACTAACAGCTAA, -0.417; that for TTAGCTTTGCAAGTTATTCTTA, 0.362.
The result for TAGCAGAATCTCAACAAACGGT reads -0.43.
In turn, TAGAAGATAAAAACCTTGGTGG returned a sensor-assay potency score (higher = more potent) of 0.264.
As for TACATTTCCAGATACCTTCTGA, the sensor-assay potency score (higher = more potent) is -0.0308.
Consider TAACAGCTAATAGCTTCTGTGT, for which the sensor-assay potency score (higher = more potent) was -1.13.
With TAATATATTTGATACCGTCAGC, the sensor-assay potency score (higher = more potent) was -0.712.
As for TTGAATTGCATTACTTACCAAC, the figure is -0.851; as for TTGTGTAATTCCATGCTTCTGT, -0.12; as for TAAGATTTCAGTAAACACCAAA, -0.574.
Turning to TTGACCTACAGGATCATGCTCT, the sensor-assay potency score (higher = more potent) is 0.379.
The result for TAAGTATGAACAACAATACTTT reads -0.402.
In turn, AAAACTTGCATAATCCTCGTAC came in with a sensor-assay potency score (higher = more potent) of 0.387.
